Data from PubChem BioAssay (NCI).
About 83,000 compounds went through this panel and 20% of them were active in at least one assay; those are over-represented in the sample as a whole.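 The test compound was applied at a single concentration to cells in 96-well plates for 48 hours, and percent growth was recorded.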 Unmarked numbers belong to inactive results. Calls of active or inactive are those of the source. The calls were made as follows: active = growth percent below 10; inactive = the rest.

Experiments:
Assay in all cases: NCI-60 one-dose screen, 48 h (100 = growth as untreated, 0 = no growth, -100 = all killed)
Conditions in all cases: 10 µM unless noted
DU-145 prostate = system: DU-145 prostate
K-562 leukemia = system: K-562 leukemia
MALME-3M melanoma = system: MALME-3M melanoma
MDA-MB-231 breast = system: MDA-MB-231 breast
RXF 393 renal = system: RXF 393 renal
SF-268 CNS = system: SF-268 CNS
SF-295 CNS = system: SF-295 CNS
SF-539 CNS = system: SF-539 CNS
UACC-257 melanoma = system: UACC-257 melanoma
M14 melanoma = system: M14 melanoma
HCT-15 colon = system: HCT-15 colon
HT29 colon = system: HT29 colon
SNB-75 CNS = system: SNB-75 CNS
SNB-19 CNS = system: SNB-19 CNS
U251 CNS = system: U251 CNS
PC-3 prostate = system: PC-3 prostate
SK-MEL-5 melanoma = system: SK-MEL-5 melanoma
UACC-62 melanoma = system: UACC-62 melanoma
LOX IMVI melanoma = system: LOX IMVI melanoma
SK-MEL-28 melanoma = system: SK-MEL-28 melanoma

SMILES | growth (DU-145 prostate) | growth (K-562 leukemia) | growth (MALME-3M melanoma) | growth (MDA-MB-231 breast) | growth (RXF 393 renal) [%] | growth (SF-268 CNS) | growth (SF-295 CNS) | growth (SF-539 CNS) | growth (UACC-257 melanoma) [%] | growth (M14 melanoma) | growth (HCT-15 colon) | growth (HT29 colon) | growth (SNB-75 CNS) | growth (SNB-19 CNS) [%] | growth (U251 CNS) | growth (PC-3 prostate) | growth (SK-MEL-5 melanoma) | growth (UACC-62 melanoma) [%] | growth (LOX IMVI melanoma) | growth (SK-MEL-28 melanoma) [%]
NS(=O)(=O)c1ccc(N2N=C(c3cccs3)CC2c2ccccc2O)cc1 (stereo not given) | -45% (active) | 4.59% (active) | 47.9% | -19.3% (active) | 27.1 | 7.15% (active) | 1.4% (active) | -23.5% (active) | 33.2 | 0.852% (active) | 4.16% (active) | -25.6% (active) | 30.5% | 63.3 | 0.571% (active) | 8.13% (active) | -29.1% (active) | 24.2 | 13.5% | 27.3
COc1ccc2cc(-c3nc(C)c(C(C)=O)c(-c4ccc(C)cc4)n3)ccc2c1 | 107% | 125% | 91.2% | 81% | 81.6 | 101% | 99.6% | 89.6% | 101 | 91.1% | 88.2% | 82.4% | 98.5% | 92.8 | 94.5% | 85.9% | 75.4% | 71.7 | 101% | 101
CC(C)(C)c1ccc(Cn2c(-c3nonc3N)nc3ccccc32)cc1 | 83.3% | 19.1% | 82.3% | 81.8% | 77.8 | 75.6% | 71.5% | 89.7% | 76.8 | 66.9% | 49.1% | 41.6% | 61.7% | 77.4 | 64.5% | 67.4% | 74.9% | 69.5 | 70.2% | 72.7
CC(C)NC(=O)OCC#CCOC(=O)NC(C)C | 111% | 87.9% | 92.6% | 103% | 113 | 110% | 82.8% | 109% | 105 | 101% | 108% | 104% | 89.5% | 97.5 | 99.5% | 97% | 106% | 99.6 | 104% | 104
Clc1ccc(Nc2ncnc3c2sc2ncccc23)c(Cl)c1 | 20.1% | 43.4% | 58.2% | 61.1% | 34 | 18.4% | 17.9% | 6.17% (active) | 39.3 | -25.6% (active) | 47.7% | 39.4% | 42.3% | 27.4 | 27% | 49.5% | 28% | 12.7 | 4.08% (active) | 65.9
COc1ccc(-c2nc(-c3ccccc3OCc3ccccc3OC)nc(C)c2C(C)=O)cc1 | 92.8% | 81.6% | 92.5% | 64.3% | 92.6 | 94.7% | 91.8% | 101% | 96 | 84.2% | 78.9% | 56.9% | 83.8% | 93.7 | 90.2% | 56.8% | 91.3% | 54.7 | 98.7% | 101
NC(N)=N/N=C/c1ccccc1 | 105% | 96.1% | 102% | 92.9% | 101 | 103% | 88.3% | 98% | 93.9 | 103% | 93.1% | 99.8% | 88.6% | 92.5 | 97.5% | 94.1% | 102% | 101 | 100% | 100
C=CCn1c(C)nc2cc(Nc3nc(N4CCCC4)nc4nc[nH]c34)ccc21 | 48.2% | -9.1% (active) | -29.3% (active) | -25% (active) | 54.4 | 29.3% | 31.2% | -18.7% (active) | 60.9 | 28.8% | 94.4% | 12.4% | -64.9% (active) | 44.9 | 21.2% | 42.6% | 49.5% | 31.7 | 37.8% | 30.3
